# Where “and” joins values, the source holds several entries; their conditions need not be identical. Equal entries are not always repeated. In all, about 2,900 compounds were measured (“NF-kB SEAP reporter activity, fold change vs agonist alone”: median about 0.99, highest 2% from about 2.6 on). This excerpt belongs to a sample that is enriched for the highest values.
# Assays:
# [1] = system: RAW-Dual; assay: NF-kB SEAP reporter activity, fold change vs agonist alone; cytotoxicity flag (confluency mask): not cytotoxic; higher = enhanced NF-kB activity
# In short: (§1)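 Library stock was pin-tooled at 50 nL into 384-well plates of RAW-Dual macrophages (50,000 cells/well, DMEM), followed 1 h later by a PRR agonist, and the cells were kept at 37 °C, 5% CO2. Supernatant collected after 20 hours was read for IRF by QuantiLuc luminescence and for NF-κB by QuantiBlue absorbance at 620 nm. Reporter activity is fold change over agonist-alone wells, and a well counted as cytotoxic when its IncuCyte confluency was below 70% of agonist controls in both mask sets.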
# [2] = system: RAW-Dual; assay: NF-kB SEAP reporter activity, fold change vs agonist alone; higher = enhanced NF-kB activity
# In short: as §1
# [3] = system: RAW-Dual; assay: NF-kB SEAP reporter activity, fold change vs agonist alone; cytotoxicity flag (confluency mask): cytotoxic (confluency <70% of control); higher = enhanced NF-kB activity
# In short: as §1
# [4] = agonist: ODN 1826 (TLR9) 0.5 ug/mL
# [5] = agonist: Pam2CSK4 (TLR2/6) 0.1 ug/mL
# [6] = agonist: Pam3CSK4 (TLR2/1) 0.1 ug/mL
# [7] = library stock concentration (final ~1000-fold dilution): 10 mM, cytotoxicity flag (confluency mask): not cytotoxic, agonist: Imiquimod (TLR7) […]
# [8] = library stock concentration (final ~1000-fold dilution): 10 mM, cytotoxicity flag (confluency mask): not cytotoxic, agonist: MPLA (TLR4) […]
smiles,measurement,setting,value
Nc1ncnc2[nH]nc(Nc3ccc(F)cc3)c12 (library stock concentration (final ~1000-fold dilution): 10 mM),NF-kB SEAP reporter activity,[1]; agonist: LPS (TLR4) 0.1 ug/mL,6.5
same,NF-kB SEAP reporter activity,[1]; [4],1.43
same,NF-kB SEAP reporter activity,[1]; [5],0.872
same,NF-kB SEAP reporter activity,[1]; [6],1.26
Fc1ccc(CNc2ncnc3ccc(F)cc23)cc1,NF-kB SEAP reporter activity,[2]; [7],0.988
same,NF-kB SEAP reporter activity,[2]; [8],1.47
COc1cc2c(cc1Cc1cccc(Cl)c1F)c(=O)c(C(=O)O)cn2C(CO)C(C)C (stereo not given),NF-kB SEAP reporter activity,[2]; [7],1.06
same,NF-kB SEAP reporter activity,[2]; [8],1.17
COc1cc2c(cc1Cc1cccc(Cl)c1F)c(=O)c(C(=O)O)cn2C(CO)C(C)C (stereo not given) (library stock concentration (final ~1000-fold dilution): 10 mM),NF-kB SEAP reporter activity,[1]; agonist: LPS (TLR4) 0.1 ug/mL,1.45
same,NF-kB SEAP reporter activity,[1]; [4],1.08
same,NF-kB SEAP reporter activity,[1]; [5],0.664
same,NF-kB SEAP reporter activity,[1]; [6],0.625
O=C1c2ccc(O)cc2C(=O)c2ccc(O)cc21 (library stock concentration (final ~1000-fold dilution): 10 mM),NF-kB SEAP reporter activity,[1]; agonist: LPS (TLR4) 0.1 ug/mL,1.38
same,NF-kB SEAP reporter activity,[1]; [4],1.04
same,NF-kB SEAP reporter activity,[1]; [5],1.32
same,NF-kB SEAP reporter activity,[1]; [6],1.16
O=C1c2ccc(O)cc2C(=O)c2ccc(O)cc21,NF-kB SEAP reporter activity,[2]; [8],1.26
Nc1nc(F)nc2c1ncn2C1OC(COP(=O)(O)O)C(O)C1O (stereo not given),NF-kB SEAP reporter activity,[2]; [7],0.903
same,NF-kB SEAP reporter activity,[2]; [8],1.03
Nc1nc(F)nc2c1ncn2C1OC(COP(=O)(O)O)C(O)C1O (stereo not given) (library stock concentration (final ~1000-fold dilution): 10 mM),NF-kB SEAP reporter activity,[1]; agonist: LPS (TLR4) 0.1 ug/mL,1.14
same,NF-kB SEAP reporter activity,[1]; [4],1.01
same,NF-kB SEAP reporter activity,[1]; [5],1
same,NF-kB SEAP reporter activity,[1]; [6],1.15
O=C(c1ccccc1)c1ccc2nc(NC(=O)c3csc(C4CCN(c5ncnc6ccsc56)CC4)n3)[nH]c2c1 (library stock concentration (final ~1000-fold dilution): 10 mM),NF-kB SEAP reporter activity,[1]; agonist: LPS (TLR4) 0.1 ug/mL,2.75 and 2.17
same,NF-kB SEAP reporter activity,[1]; [4],1.57 and 1.25
same,NF-kB SEAP reporter activity,[1]; [5],0.384 and 0.435
same,NF-kB SEAP reporter activity,[1]; [6],0.694 and 0.75
CNC(C)C(=O)NC(C(=O)N1CCCC1C(=O)NC1c2ccccc2CC1OCC#CC#CCOC1Cc2ccccc2C1NC(=O)C1CCCN1C(=O)C(NC(=O)C(C)NC)C1CCCCC1)C1CCCCC1 (stereo not given) (library stock concentration (final ~1000-fold dilution): 10 mM water),NF-kB SEAP reporter activity,[3]; agonist: LPS (TLR4) 0.1 ug/mL,0.764
same,NF-kB SEAP reporter activity,[3]; [4],1.11
same,NF-kB SEAP reporter activity,[3]; [5],0.798
same,NF-kB SEAP reporter activity,[3]; [6],0.718
CNC(C)C(=O)NC(C(=O)N1CCCC1C(=O)NC1c2ccccc2CC1OCC#CC#CCOC1Cc2ccccc2C1NC(=O)C1CCCN1C(=O)C(NC(=O)C(C)NC)C1CCCCC1)C1CCCCC1 (stereo not given),NF-kB SEAP reporter activity,"[2]; library stock concentration (final ~1000-fold dilution): 10 mM water, cytotoxicity flag (confluency mask): cytotoxic (confluency <70% of control), agonist: Imiquimod (TLR7) […]",0.836
same,NF-kB SEAP reporter activity,"[2]; library stock concentration (final ~1000-fold dilution): 10 mM water, cytotoxicity flag (confluency mask): cytotoxic (confluency <70% of control), agonist: MPLA (TLR4) […]",0.786
CC1(F)C(O)C(CO)OC1n1ccc(=O)[nH]c1=O (stereo not given),NF-kB SEAP reporter activity,[2]; [8],1.02
CC1(F)C(O)C(CO)OC1n1ccc(=O)[nH]c1=O (stereo not given) (library stock concentration (final ~1000-fold dilution): 10 mM),NF-kB SEAP reporter activity,[1]; agonist: LPS (TLR4) 0.1 ug/mL,1.26
same,NF-kB SEAP reporter activity,[1]; [4],0.945
same,NF-kB SEAP reporter activity,[1]; [5],0.82
same,NF-kB SEAP reporter activity,[1]; [6],0.78
CC1COCCN1c1cc(-c2ccnn2C)c2ccnc(-c3ccn[nH]3)c2n1.Cl (stereo not given) (library stock concentration (final ~1000-fold dilution): 10 mM),NF-kB SEAP reporter activity,[1]; agonist: LPS (TLR4) 0.1 ug/mL,1.89
same,NF-kB SEAP reporter activity,[1]; [4],0.957
same,NF-kB SEAP reporter activity,[1]; [5],1.09
same,NF-kB SEAP reporter activity,[1]; [6],1.19
CC1COCCN1c1cc(-c2ccnn2C)c2ccnc(-c3ccn[nH]3)c2n1.Cl (stereo not given),NF-kB SEAP reporter activity,[2]; [7],1.48
same,NF-kB SEAP reporter activity,[2]; [8],2.05
CC(C)NCC(O)COc1cccc2ccccc12.Cl (stereo not given),NF-kB SEAP reporter activity,[2]; [7],1.07
same,NF-kB SEAP reporter activity,[2]; [8],1.04
CC(C)NCC(O)COc1cccc2ccccc12.Cl (stereo not given) (library stock concentration (final ~1000-fold dilution): 10 mM),NF-kB SEAP reporter activity,[1]; agonist: LPS (TLR4) 0.1 ug/mL,0.913
same,NF-kB SEAP reporter activity,[1]; [4],0.94
same,NF-kB SEAP reporter activity,[1]; [5],0.822
same,NF-kB SEAP reporter activity,[1]; [6],1.08
